Assay [1] relates to TRPC4 beta (transient receptor potential cation channel C4), mouse. In words: activators of mouse TRPC4 channel, confirmation, cell-based, Fluo4 calcium, HEK293 TRPC4beta/mu-opioid, duplicates, 10 µM (AID 2426). To be noted: Fluo4 calcium fluorescence, at 10 µM; active compounds read high.
The subject of assay [2] is transient receptor potential cation channel C4 beta (TRPC4), mouse. Description: activators of mouse TRPC4 channel, confirmation, cell-based, second round, Fluo4, HEK293 TRPC4beta/mu-opioid, 1 µM (AID 2461;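 active means primary screen active and over 50% activation in each of two duplicate runs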). The conditions noted are these: Fluo4 calcium fluorescence, at 1 µM; active compounds read high.
Assay [3] relates to TRPC4 (transient receptor potential cation channel C4 beta), mouse. Description: positive allosteric modulators of mouse TRPC4, confirmation, cell-based, second round, Fluo-4, HEK293 TRPC4beta/mu-opioid, 1 µM (AID 2554;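 active means primary screen hit whose fluorescence ratio, in both repeats, exceeds the weak agonist control mean by 3 SD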). The conditions noted are these: DAMGO EC20, Fluo-4 calcium flux, at 1 µM; active compounds read high.
Assay [4] concerns TRPC4 beta (transient receptor potential cation channel C4), mouse. In words: positive allosteric modulators of mouse TRPC4, confirmation, cell-based, Fluo-4, HEK293 TRPC4beta/mu-opioid (AID 2555;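 active means primary screen hit whose calcium fluorescence ratio, in both repeats, exceeds the weak agonist control mean by 3 SD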). The conditions noted are these: DAMGO EC20, Fluo-4 calcium flux, at 10 µM; active compounds read high.
The target of assay [5] is Short transient receptor potential channel 4 (Mus musculus) (UniProt Q9QUQ5). Description: inhibitors of mouse TRPC4 channel, confirmation, cell-based, Fluo4, HEK293 TRPC4beta/mu-opioid (AID 2636;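 active means calcium signal cut by more than 3 SD below the full-agonist control yet still positive, in both repeats and the earlier primary screen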). To be noted: DAMGO, Fluo4 calcium flux, at 10 µM; active compounds read high.
For assay [6] the target is unchanged. Description: inhibitors of mouse TRPC4 channel, confirmation, cell-based, second round, Fluo4, HEK293 TRPC4beta/mu-opioid, 1 µM (AID 2637;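 active means calcium signal ratio cut to more than 3 SD under the fully stimulated control mean yet still positive, in both repeats and the primary screen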;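 on inhibition: percent of integrated ratio relative to wells lacking test compound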). To be noted: Fluo4 calcium flux, DAMGO, at 1 µM; active compounds read high.
Assay [7] shares this target. In words: mouse TRPC4 channel activators, dose response, cell-based, HEK293 TRPC4/mu-opioid, Fluo-4 calcium (AID 434937;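 active means primary screen activator hit with a dose response curve and TRPC4 channel activation at any tested dose; inactive means no activation, no dose response, or not a primary hit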).
For assay [8] the target is unchanged. In words: TRPC4 positive allosteric modulators, dose response, cell-based, HEK293 TRPC4/mu-opioid, Fluo-4 calcium, EC20 DAMGO (AID 434941;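 active means earlier screen potentiator hit that boosts the TRPC4 ion channel at some dose, with a dose response; inactive means no potentiation, no dose response, or not a prior hit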;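 further: calcium entry triggered by an EC20 dose of DAMGO at the co-expressed mu-opioid receptor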).
The target of assay [9] is Short transient receptor potential channel 6 (Mus musculus) (UniProt Q61143). In words: inhibition of mouse TRPC6 channel, confirmation, selectivity assay for TRPC4 inhibitor project, cell-based, HEK293, membrane potential dye, duplicate (AID 434948;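 active means active in primary screen and both duplicates, each dropping signal beyond three positive-control SD with fluorescence still positive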). The conditions noted are these: HEK293 TRPC6, membrane potential dye fluorescence, at 10 µM, stimulated with maximal-effect acetylcholine; active compounds read high.

For assay [10] the target is unchanged. In words: activation of mouse TRPC6 channel, confirmation, selectivity assay for TRPC4 activator project, cell-based, HEK293, membrane potential dye, duplicate (AID 434950;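 active means membrane potential signal rise above negative control mean plus 3 SD in both duplicates, also active in the earlier TRPC4 screen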). To be noted: HEK293 TRPC6, membrane potential fluorescence, at 10 µM; active compounds read high.
The target is the same in assay [11]. Description: TRPC6 potentiation by TRPC4 potentiator hits, confirmation, selectivity assay for TRPC4 potentiator project, HEK293 cells, membrane potential dye, duplicate (AID 434952;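 active means compound raising the membrane signal above positive-control mean plus 3 SD in both repeats, and a primary screen hit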). To be noted: HEK293 TRPC6, membrane potential dye fluorescence, at 10 µM, maximal acetylcholine added after compound; active compounds read high.
Assay [12] addresses Short transient receptor potential channel 4 (Mus musculus) (UniProt Q9QUQ5). Description: calcium flux activators in TRPC4/5HT1a cells, counter-screen for TRPC4 activator project, cell-based, second counter screen, HEK293 TRPC4/5HT1a, Fluo-4 (AID 434977;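 active means calcium signal rise above buffer-control mean plus 5 SD in both duplicates, and also a hit in the primary screen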). To be noted: Fluo-4 calcium flux, at 10 µM; active compounds read high.
Assay [13] in a line: calcium flux inhibitors in TRPC4/5HT1a cells, confirmation, counter-screen for TRPC4 inhibitor project, cell-based, second counter screen, HEK293 TRPC4/5HT1a, Fluo-4 (AID 434978;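 active means primary screen active whose calcium signal fell more than 3 SD beyond the full-serotonin control mean in both duplicate plates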;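 on outcome: serotonin given first at submaximal then at maximal dose after compound preincubation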). The conditions noted are these: Fluo-4 calcium flux, at 10 µM, serotonin added to trigger calcium flux; active compounds read high.
Assay [14] relates to TRPC4 (mouse), co-expressed with 5HT1a in HEK293. Description: calcium flux potentiators in TRPC4/5HT1a cells, confirmation, counter-screen for TRPC4 potentiator project, cell-based, second counter screen, HEK293 TRPC4/5HT1a, Fluo-4 (AID 434979;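 active means signal rise over 3 SD above mean of control wells given weak agonist, in both repeats and first screen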). The conditions noted are these: Fluo-4 calcium flux, at 10 µM, serotonin added at its EC20 dose; active compounds read high.
A short description of assay [15]: calcium flux activation in mu-opioid HEK293 cells, confirmation, counter-screen for TRPC4 activator project, cell-based, HEK293 mu-opioid receptor line (AID 449723;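 active means hit in primary screen, with calcium signal over 5 SD above buffer well mean in both duplicates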;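 further: counter screen cells carry the mu-opioid receptor alone and lack TRPC4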). The conditions noted are these: Fluo-4 calcium fluorescence, at 10 µM; active compounds read high.
A short description of assay [16]: calcium flux enhancement in mu-opioid HEK293 cells, confirmation, counter-screen for TRPC4 allosteric potentiator project, cell-based, HEK293 mu-opioid receptor line (AID 449724;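 active means calcium signal rise more than 3 SD above the low-dose agonist control mean, in both duplicate plates and the primary screen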;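 further: HEK293 cells carrying mu-opioid receptor only with no TRPC4 channel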). To be noted: Fluo-4 calcium flux, at 10 µM, compound added before EC20 DAMGO stimulus; active compounds read high.

Structures are written as SMILES. For part of these data: Potency and affinity values are given separately. Activity calls are given as the source filed them.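 How the source made its calls, unless noted: active means fluorescence ratio normalized to control raised more than 50% in primary screen plus both repeat runs; inactive means the rest.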

Sequence of Short transient receptor potential channel 6 (Mus musculus) (Q61143 whole entry, looked up): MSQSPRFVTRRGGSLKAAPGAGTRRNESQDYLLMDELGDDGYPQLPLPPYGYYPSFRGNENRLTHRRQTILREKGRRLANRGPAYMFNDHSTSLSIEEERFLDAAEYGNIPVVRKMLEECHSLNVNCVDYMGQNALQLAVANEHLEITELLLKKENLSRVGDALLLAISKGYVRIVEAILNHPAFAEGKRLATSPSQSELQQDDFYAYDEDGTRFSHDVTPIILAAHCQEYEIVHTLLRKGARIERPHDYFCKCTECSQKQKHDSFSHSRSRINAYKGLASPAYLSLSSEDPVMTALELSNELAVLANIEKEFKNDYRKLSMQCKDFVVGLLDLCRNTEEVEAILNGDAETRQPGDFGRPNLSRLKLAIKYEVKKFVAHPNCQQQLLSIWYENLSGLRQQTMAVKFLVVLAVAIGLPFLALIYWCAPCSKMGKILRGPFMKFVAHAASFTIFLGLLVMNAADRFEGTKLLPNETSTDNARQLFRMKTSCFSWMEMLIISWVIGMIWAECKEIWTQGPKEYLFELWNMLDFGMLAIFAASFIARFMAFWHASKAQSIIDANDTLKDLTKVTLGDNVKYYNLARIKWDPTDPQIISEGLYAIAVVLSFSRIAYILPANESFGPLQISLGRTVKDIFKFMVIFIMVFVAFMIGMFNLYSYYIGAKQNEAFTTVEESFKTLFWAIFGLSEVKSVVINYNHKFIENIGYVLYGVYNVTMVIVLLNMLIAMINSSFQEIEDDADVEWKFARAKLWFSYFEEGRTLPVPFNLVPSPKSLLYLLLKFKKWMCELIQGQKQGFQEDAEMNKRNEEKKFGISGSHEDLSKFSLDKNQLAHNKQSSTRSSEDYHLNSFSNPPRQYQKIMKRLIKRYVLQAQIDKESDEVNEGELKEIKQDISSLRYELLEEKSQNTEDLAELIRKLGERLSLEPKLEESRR
Sequence of Short transient receptor potential channel 4 (Mus musculus) (Q9QUQ5 whole entry, looked up): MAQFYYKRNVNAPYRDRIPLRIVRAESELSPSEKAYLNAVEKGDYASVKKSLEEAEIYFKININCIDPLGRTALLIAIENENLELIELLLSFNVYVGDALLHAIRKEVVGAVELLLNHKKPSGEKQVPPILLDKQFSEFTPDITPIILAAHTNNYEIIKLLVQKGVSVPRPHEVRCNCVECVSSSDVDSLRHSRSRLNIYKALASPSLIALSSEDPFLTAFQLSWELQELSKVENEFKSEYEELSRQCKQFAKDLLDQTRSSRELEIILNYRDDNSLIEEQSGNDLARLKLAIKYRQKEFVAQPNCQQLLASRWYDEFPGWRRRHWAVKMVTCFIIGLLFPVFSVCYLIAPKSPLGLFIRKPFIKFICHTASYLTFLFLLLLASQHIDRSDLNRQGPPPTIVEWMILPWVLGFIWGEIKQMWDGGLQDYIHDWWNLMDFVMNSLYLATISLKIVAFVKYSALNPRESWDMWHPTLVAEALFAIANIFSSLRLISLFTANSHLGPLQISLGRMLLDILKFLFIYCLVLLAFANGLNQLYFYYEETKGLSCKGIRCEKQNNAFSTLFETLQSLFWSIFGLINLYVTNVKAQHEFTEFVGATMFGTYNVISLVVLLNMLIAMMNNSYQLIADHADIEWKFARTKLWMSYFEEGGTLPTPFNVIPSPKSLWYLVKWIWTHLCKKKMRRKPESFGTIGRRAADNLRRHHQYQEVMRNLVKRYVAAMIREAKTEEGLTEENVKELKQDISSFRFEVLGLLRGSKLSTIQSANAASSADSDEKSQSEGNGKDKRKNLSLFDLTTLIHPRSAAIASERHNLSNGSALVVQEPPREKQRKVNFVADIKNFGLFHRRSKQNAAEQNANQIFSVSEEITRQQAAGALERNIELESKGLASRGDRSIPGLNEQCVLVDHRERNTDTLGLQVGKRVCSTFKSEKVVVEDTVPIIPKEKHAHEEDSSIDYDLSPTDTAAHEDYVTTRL

For `Cc1ccc(C(C)(C)C)cc1S(=O)(=O)Nc1nc2ccccc2nc1Cl`, the outcome in assay [1], in assay [2], in [3], in assay [4], in [5] and in [6] was inactive. Besides, the result in assay [7], in assay [8], in [9], in [10], in [11] and in assay [12] was inactive. The outcome in [14], in assay [15] and in [16] was inactive. Further, the inhibition in [13] was 6.84% (active).
Turning to `O=C(c1cccc(C(F)(F)F)c1)C1CCCN(Cc2cccn2-c2ccccn2)C1` (stereo not given), the result in assay [1], in [2], in assay [3], in assay [4], in [6] and in assay [7] was inactive. Moreover, the result in [8], in [10], in assay [11], in assay [12], in assay [14] and in assay [15] was inactive. Also, the result in assay [16] was inactive. In addition, the inhibition in [5] was 72% (active); in [9], 43% (active); in assay [13], 29.2% (active).
On to `COc1ccc(C)cc1N(C(=O)c1snc(C(N)=O)c1N)C(C(=O)NC1CCCC1)c1ccc(F)cc1` (stereo not given), for which the result in assay [1], in [2], in [3], in assay [4], in assay [7] and in [8] was inactive. Moreover, the result in assay [9], in assay [10], in [11], in assay [12], in assay [14] and in assay [15] was inactive. Besides, the result in assay [16] was inactive. The values for the inhibition in assay [5], in assay [6] and in [13] were 91% (active), 67% (active) and 41.2% (active), respectively.
Consider `O=C(NCCN1CCOCC1)c1ccc2c(c1)N(Cc1ccc(F)cc1)C(=O)CS2`, for which the outcome in assay [1], in assay [2], in [3], in assay [4], in assay [5] and in assay [6] was inactive. Further, the outcome in assay [7], in [8], in [9], in assay [10], in [11] and in [12] was inactive. In addition, the outcome in assay [13], in [14], in [15] and in assay [16] was inactive.
`NC(=O)c1nsc(C(=O)N(Cc2ccccc2Cl)C(C(=O)NCC2CCCO2)c2ccc(O)cc2)c1N` (stereo not given): the result in [1], in assay [2], in assay [3], in assay [4], in [6] and in assay [7] was inactive. In addition, the result in [8], in assay [9], in assay [10], in assay [11], in [12] and in assay [14] was inactive. The outcome in assay [15] and in assay [16] was inactive. For the same molecule, the inhibition in assay [5] was 90% (active); in assay [13], 28.6% (active).
Regarding `Cc1ccc2nc(C)c3c(c2c1)N(c1ccc(F)cc1)CC3`, the result in [1], in assay [2], in assay [3], in assay [4], in assay [7] and in assay [8] was inactive. Further, the call in assay [10], in [11], in assay [12], in assay [14], in [15] and in assay [16] was inactive. In addition, the inhibition in [5] is 90% (active); in [6], 71% (active); in assay [9], 25% (active); in [13], 33.8% (active).
Take `Cc1ccccc1N(C(=O)c1snc(C(N)=O)c1N)C(C(=O)NC1CCCC1)c1ccco1` (stereo not given): the result in assay [1], in assay [2], in [3], in assay [4], in [6] and in [7] was inactive. In addition, the outcome in [8], in assay [9], in assay [10], in [11], in assay [12] and in assay [14] was inactive. Further, the result in assay [15] and in [16] was inactive. Moreover, the figures for the inhibition in assay [5] and in [13] were 78% (active) and 37% (active), respectively.
With `Cc1ccc(NC(=O)CNc2ccccc2CN(C)C2CCCCC2)cc1`, the outcome in [1], in assay [2], in assay [3], in assay [4], in assay [6] and in assay [7] was inactive. Moreover, the result in assay [8], in assay [9], in [10], in [11], in assay [12] and in assay [14] was inactive. Besides, the outcome in [15] and in assay [16] was inactive. In addition, the figures for the inhibition in assay [5] and in assay [13] were 76% (active) and 33.5% (active), respectively.
Take `COCCn1c(SCc2cc(C(C)=O)ccc2OC)nc2cc(Cl)ccc2c1=O`: the outcome in assay [1], in assay [2], in [3], in assay [4], in [6] and in assay [7] was inactive. Further, the result in assay [8], in [9], in assay [10], in assay [11], in [12] and in [13] was inactive. The result in assay [14], in [15] and in [16] was inactive. Also, in [5], the inhibition was 78% (active).
With `Cn1c(-c2ccc(F)cc2)cnc1NCc1ccc(F)cc1`, the result in assay [1], in assay [2], in [3], in [4], in assay [7] and in assay [8] was inactive. Moreover, the outcome in [9], in assay [10], in [11], in assay [12], in assay [14] and in [15] was inactive. In addition, in assay [16], the outcome was inactive. Further, the inhibition in [5] was 90% (active); in assay [6] it was 68% (active); in assay [13], 22.5% (active).
For `O=C(c1cccc(C(=O)N2CCN(c3ccccc3)CC2)c1)N1CCN(c2ccccc2)CC1`, the result in [1], in assay [2], in [3], in assay [4], in assay [7] and in assay [8] was inactive. The call in [9], in [10], in assay [11], in assay [12], in assay [14] and in assay [15] was inactive. The result in assay [16] was inactive. In addition, the inhibition is 92% (active) in assay [5], 46% (active) in [6] and 26.9% (active) in assay [13].
With `Cc1ncsc1CCOC(=O)c1cccc([N+](=O)[O-])c1`, the outcome in assay [1], in [2], in assay [3], in assay [4], in [7] and in assay [8] was inactive. Moreover, the outcome in [9], in assay [10], in assay [11], in [12], in [14] and in [15] was inactive. Besides, in assay [16], the result was inactive. The inhibition in [5] is 83% (active); in [6] it was 49% (active); in assay [13] it was 40% (active).
Consider `CCOc1ccc(NC(=O)c2c[nH]n3c(=O)cc(C4CCN(C(=O)OC(C)(C)C)CC4)nc23)cc1`, for which the result in [1], in assay [2], in assay [3], in assay [4], in assay [6] and in [7] was inactive. Moreover, the result in assay [8], in [9], in [10], in assay [11], in assay [12] and in assay [14] was inactive. Moreover, the outcome in assay [15] and in assay [16] was inactive. Moreover, the inhibition is 50% (active) in assay [5] and 43.4% (active) in [13].
Regarding `Cn1cc(-c2nc3ccccc3[nH]2)c2ccccc21`, the result in assay [1], in assay [2], in assay [3], in assay [4], in assay [7] and in assay [8] was inactive. Besides, the call in [10], in assay [11], in assay [12], in [14], in assay [15] and in assay [16] was inactive. Further, the inhibition in assay [5] was 99% (active); in assay [6] it was 49% (active); in assay [9], 5.5% (active); in assay [13] it was 41.1% (active).
Take `CSC1=NC2(CCCCC2)C2=C(CCCC2)N1`: the outcome in [1], in [2], in assay [3], in assay [4], in assay [6] and in assay [7] was inactive. Moreover, the outcome in [8], in assay [9], in assay [10], in [11], in assay [12] and in assay [14] was inactive. Also, the outcome in [15] and in [16] was inactive. Besides, the inhibition in assay [5] is 96% (active); in assay [13] it was 33% (active).

The values are drawn from PubChem BioAssay.
